This is a sample that favours compounds with a hit; in the whole collection about 1.8% have one here.
LAP4-GFP MLPCN: modulators of TOR pathway LAP4-GFP in S. cerevisiae | GFP response vs DMSO, % at 10 µM | S. cerevisiae LAP4-GFP multiplex, flow cytometry GFP, 3 h; median GFP as percent of DMSO wells | 0.34% of 320,000 active;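 active = GFP response vs DMSO above a set limit, about the screen mean plus 3 SD, cut at about 150% in these data; inconclusive = under 70 cell events counted for the yeast strain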
Myeloid diff MLP: compounds promoting myeloid differentiation; ER-HoxA9 myeloid progenitors, lysozyme-GFP differentiation, flow cytometry; calls only at 10 µM; 1% of 360,000 active; AID 624256;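 active = normalized GFP-positive differentiation at or above the plate's own cutoff, the solvent-only control mean plus 3 SD; inconclusive = no clear call, values can overlap the other calls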;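 note: cells exposed to compound for four days before flow analysis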
RPL19A-GFP yeast: yeast TOR pathway RPL19A-GFP modulation; S. cerevisiae RPL19A-GFP strain, flow cytometry, 3 h; stronger effect = lower value; percent response vs DMSO, % at 10 µM; 0.3% of 330,000 active;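 active = percent response vs DMSO below 50%; inconclusive = fewer than 70 events counted for the yeast strain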;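 note: median channel GFP fluorescence of the barcoded RPL19A-GFP strain; lower means less RPL19A-GFP as with rapamycin TOR inhibition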
MEP2 TOR yeast: yeast TOR pathway MEP2-GFP modulation; S. cerevisiae MEP2-GFP strain, flow cytometry GFP, 3 h; 100% = DMSO control level; GFP response vs DMSO, % at 10 µM; 0.51% of 330,000 active; AID 2016;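 active = GFP response versus DMSO above a set limit, roughly screen mean plus 3 SD, cut at about 180% in these data; inconclusive = fewer than 70 cells counted for a yeast strain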;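 note: median GFP fluorescence of the barcode-gated MEP2-GFP cells per well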
CIT2-GFP yeast: modulators of TOR pathway CIT2-GFP in S. cerevisiae; 0.065% of 320,000 active; S. cerevisiae CIT2-GFP strain, flow cytometry, 3 h; 100 means same as DMSO wells; GFP response vs DMSO, % at 10 µM;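 active = GFP response relative to DMSO above a set limit, near the screen mean plus 3 SD, cut at about 150% in these data; inconclusive = Fewer than 70 cells measured for a yeast strain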;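 note: ratio of well median GFP fluorescence to mean of DMSO wells on the plate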
AGP1 TOR yeast: alters AGP1-GFP fluorescence in TOR pathway yeast screen | S. cerevisiae AGP1-GFP multiplex flow cytometry, 3 h; GFP as percent of DMSO wells | GFP response vs DMSO, % at 10 µM | 0.02% of 320,000 active | AID 2066;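 active = GFP response relative to DMSO above a set limit, near screen average plus 3 SD, cut at about 150% in these data; inconclusive = fewer than 70 cells counted for the yeast strain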;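 note: median GFP channel fluorescence of the gated AGP1 strain per well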
Hits are given with their value; . = inactive; ? = inconclusive; / = no result given; + = active, no number; [ ] = another dose, or the depositor's remark.

SMILES	LAP4-GFP MLPCN	Myeloid diff MLP	RPL19A-GFP yeast	MEP2 TOR yeast	CIT2-GFP yeast	AGP1 TOR yeast
Cc1cccn2c(=O)c3cc(C(N)=S)c(=N)n(CCCOC(C)C)c3nc12	.	+	.	.	.	.
O=S(=O)(c1ccc(N2CCN(c3ccc(F)cc3)CC2)cc1)N1CCCC1	.	.	.	.	.	.
CC(C)CN=Cc1c(O)c([N+](=O)[O-])cc2oc3c(c12)CCCC3	173	.	.	.	.	.
Cc1ccc(NC(=O)CN(C)S(=O)(=O)c2cccs2)c(Br)c1	.	.	22.8[may fluoresce violet]	211.0[may fluoresce violet]	?	?
COc1ccc(-c2nc3ccccc3c(=O)n2N)cc1	.	.	.	.	.	.
O=C(NCc1ccc2c(c1)OCO2)c1nnc(Cc2ccc(F)cc2)o1	.	.	.	.	.	.
O=C(N/N=C/C(Br)=C/c1ccccc1)c1cc(-c2ccco2)[nH]n1	.	+	.	.	.	.
COc1ccc(/C=C/CN2CCN(CCc3ccccc3)C(CCO)C2)cc1 (configuration not stated)	.	+	.	.	.	.
O=C(Nc1ccc(F)cc1)c1nc(S(=O)(=O)Cc2ccccc2)ncc1Cl	.	?	.	.	.	.
COc1ccc(N2C3=C(C(=O)CC(C)(C)C3)C(c3ccccc3OC)C3=C2CC(C)(C)CC3=O)cc1	.	.	.	.	.	.
CCn1cc2nc(SCC(=O)Nc3ccc(OC)cc3OC)n(Cc3ccc(OC)cc3)c(=O)c2n1	.	/	.	.	.	.
CCCCN1C(=O)/C(=C/C=C2\Oc3ccccc3N2CC)SC1=S	/	+	/	/	/	/
CCCc1nc2ccc(NC(=O)c3cccs3)cc2c(=O)n1Cc1ccc(Cl)cc1	.	.	.	.	.	.
COc1ccc(OC)c(NC(=O)CN2CCc3ccccc3C2)c1	.	.	38.8[may fluoresce violet]	395.5[may fluoresce violet]	?	.
Cc1ccc(/C=C(\C#N)C(=O)Nc2c(C)cccc2C)s1	.	.	.	.	.	.
O=C(Nc1ccncc1)c1cccc(S(=O)(=O)N2CCc3ccccc32)c1	.	+	.	.	.	.
CCOC(=O)[C@H]1[C@H]2COc3ccccc3[C@@H]2N2C(=O)CNC(=O)[C@@]12C	.	+	.	.	.	.
CCN(CC)CCNC(=O)Cn1c(-c2ccccn2)nc2ccccc21	.	.	.	180	.	.
NCCC1CCCC(CCN)N1 (configuration not stated)	454[may fluoresce red]	.	?	.	.	.
O=C(O)CC(Cn1[nH]nnc1=S)c1ccccc1 (configuration not stated)	.	+	.	.	.	.
CCc1ccc(/C=C2\CN(CC)Cc3c2nc2ccccc2c3C(=O)O)cc1	.	.	.	453[may fluoresce violet]	?	.
Cc1cc(NC(=O)CSC2=Nc3ccccc3C3=NC(Cc4ccccc4)C(=O)N23)n[nH]1 (configuration not stated)	.	.	.	266[may fluoresce violet]	?	.
O=C(CSc1ncnc2c1oc1ccccc12)Nc1cccc(Cl)c1	.	.	.	223[may fluoresce violet]	?	?
COc1ccc(NC(=O)CSc2n[nH]c(-c3ccco3)n2)cc1	.	+	.	.	.	.
N#CC1=C(N)SC(N)=C(C#N)C1Cc1ccccc1	.	.	.	.	.	.
SMILES	LAP4-GFP MLPCN	Myeloid diff MLP	RPL19A-GFP yeast	MEP2 TOR yeast	CIT2-GFP yeast	AGP1 TOR yeast
CCN(CC)CCN(CC(=O)N(C1CCCCC1)C1CCCCC1)C(=O)c1ccco1	.	.	.	226.1[may fluoresce violet]	?	.
O=c1[nH]ncc2c3ccccc3n(Cc3ccc(F)cc3)c12	.	.	.	235[may fluoresce violet]	?	?
CCOC(=O)C1(Cc2ccc(Cl)cc2)CCN(Cc2nccn2CC)CC1	.	.	.	.	.	.
CC[C@@H](CC1CCCCC1)C(=O)N(Cc1ccccc1)c1ccccc1	.	.	.	.	.	.
CCC(C)C(NC(N)=O)C(=O)NC1CCC(C)CC1 (configuration not stated)	.	/	.	.	.	.
Cc1ccc(NC(=O)[C@H](Cc2c[nH]c3ccccc23)NC(=O)[C@@H]2Cc3ccccc3CN2)c(C)c1	.	+	.	.	.	.
CCOC(=O)c1ccc(N2C=C(C(=O)OC)C(c3ccc(OC)c(O)c3)C(C(=O)OC)=C2)cc1	.	.	49[may fluoresce violet]	769[may fluoresce violet]	?	.
COc1ccc(S(=O)(=O)Nc2cccc3c2O[C@H](CN(C)Cc2ccc(Oc4ccccc4)cc2)[C@@H](C)CN([C@H](C)CO)C3=O)cc1	.	.	.	.	.	.
COc1cccc(C(=O)Nc2nnc(-c3ccc(F)cc3)o2)c1	.	.	.	.	.	.
Cc1nc2nc(-c3ccco3)[nH]n2c(=O)c1Cc1ccccc1	.	.	.	.	.	.
O=C(/C=C/c1ccc([N+](=O)[O-])s1)N1CCCC1	.	+	.	.	.	.
CN(CCOc1ccccc1)CC(=O)Nc1cc([N+](=O)[O-])ccc1Cl	.	.	.	.	.	.
CC(C)[C@H](NC(N)=O)C(=O)Nc1cccc([N+](=O)[O-])c1	.	.	.	.	.	.
O=S(=O)(c1cccs1)N1CCN(c2ccc(O)cc2)CC1	.	+	.	.	.	.
COC(=O)c1cc2occc2n1Cc1nc(-c2ccccc2F)oc1C	.	.	.	.	.	.
O=C(CCn1c(=O)oc2ccccc21)Nc1ccc(N2CCOCC2)cc1	.	.	.	.	.	.
CCO[C@H]1OC(C(=O)O)=C[C@@H](C)[C@@H]1CCCO	.	.	.	.	.	.
CCCOC(=O)c1ccc(NC(=O)COC)cc1	.	.	.	187.5[may fluoresce violet]	?	.
COc1ccc(-c2cc(=O)c3cc(OC)ccc3[nH]2)cc1	.	+	.	.	.	.
Cc1ccc(C)c(NC(=O)COC(=O)CCC(=O)c2cccs2)c1	.	+	.	.	.	.
CC(C)NS(=O)(=O)c1ccc(CCC(=O)O)cc1	.	.	.	.	.	.
CC(=O)c1cccc(NC(=O)N2C3CCC2CC(NC(=O)Nc2ccccc2)C3)c1 (configuration not stated)	.	.	.	.	.	.
Cc1ccc(NCc2nnc(SCC(=O)NNC(=O)Cc3ccccc3)n2C)cc1	.	+	.	.	.	.
C/C(CC(=O)Nc1ccc2c(c1)OCCO2)=N\NC(=O)COc1cccc(C)c1	.	+	.	.	.	.
Cc1occc1C(=O)NC(C)C12CC3CC(CC(C3)C1)C2 (configuration not stated)	.	.	.	.	.	.
SMILES	LAP4-GFP MLPCN	Myeloid diff MLP	RPL19A-GFP yeast	MEP2 TOR yeast	CIT2-GFP yeast	AGP1 TOR yeast
COc1ccccc1/C=N/NC(=O)CNC(=O)c1ccc(S(=O)(=O)N(C)C)cc1	.	.	.	.	.	.
Cc1cccc(C(=O)NCC(=O)OC(C)C(=O)Nc2ccc(Cl)cn2)c1 (configuration not stated)	.	.	.	.	.	.
Cc1cc(C(=O)NNC(=O)c2c(-c3c(Cl)cccc3Cl)noc2C)no1	.	.	.	.	150[may fluoresce green]	.
Cc1c(C(=O)N(C)C(C)c2ccncn2)oc2c(F)cccc12 (configuration not stated)	.	.	.	.	.	.
CCCCOC(=O)C1CCC[C@@H](C)N1 (some centres not stated)	164.7	.	.	.	.	.
O=C(CCn1c(=O)oc2cc(Cl)ccc21)Nc1ccc(N2CCOCC2)cc1	.	+	.	.	.	.

From PubChem BioAssay
